Assay outcomes as filed in PubChem.
AMA1-RON2 inh = qHTS for Inhibitors of AMA1-RON; Towards Development of Antimalarial Drug Lead: Primary Screen; Potency, µM (series often up to 58.2 µM), actives largely listed as inhibitors; 0.2% of 360,000 active; Plasmodium falciparum AMA1 (3D7) - RON2 peptide interaction; AlphaScreen AMA1-biotinylated RON2 peptide binding; AID 720542, 2013; also: nearly all actives have a fitted effect of over 45% in size
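AMA1 (3D7) with his tag at 25 nM final met compounds first, then biotinylated RON2 peptide at 25 nM; detection used donor plus acceptor beads, 10 µg/mL apiece, read by AlphaScreen after 30 min at room temperature.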
HCV inh = qHTS Assay for Inhibitors of Hepatitis C Virus (HCV) | Huh7.5.1 HCVcc-Cre infection, luciferase reporter, 44 h | Potency, µM (titrated, usually from 41.8 µM), usual class: inhibitors | 3.4% of 340,000 active | AID 651820, 2012
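Infectious HCV cell culture screen: compound-treated cells (1,000/well, pre-plated 4 h) are infected with HCVcc-Cre at roughly 0.5 moi and grown 44 h. Infection is quantified by luciferase signal after 15 min substrate incubation at room temperature.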
Shiga inhibitor = A qHTS for Small Molecule Inhibitors of Shiga Toxin; inhibition, % at 38.7 µM; AID 2315, 2010; 9.2% of 290,000 active; Vero cells, Shiga toxin protein synthesis inhibition reporter; in the data active = inhibition mostly above about 28%, no sharp cut-off; inactive = mostly below about 43%
CHX counter = Cycloheximide Counterscreen for Small Molecule Inhibitors of Shiga Toxin; cell reporter, cycloheximide protein synthesis inhibition counterscreen; 12% of 300,000 active; AID 2314, 2010; max response, %; in the data active = max response mostly above about 13%, no sharp cut-off; inactive = mostly below about 14%; also: read at 38.3 µM for the half of the compounds with a filed dose
Pf growth 96h = Primary qHTS for delayed death inhibitors of the malarial parasite plastid, 96 hour incubation; P. falciparum luciferase reporter growth, 96 h; Potency, µM (titrated, usually from 28.7 µM), usual class: inhibitors; 6.9% of 320,000 active; AID 504834, 2011
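Luminescence readout: decreased luciferase signal marks inhibited growth of reporter-expressing P. falciparum in infected red cells (2% hematocrit, 0.05% parasitemia final), exposed to compound two generations (96 h, 37 C, 5% CO2).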
Pf growth 48h = Primary qHTS for delayed death inhibitors of the malarial parasite plastid, 48 hour incubation | P. falciparum luciferase growth in erythrocytes, 48 h | Potency, µM (highest dose often 28.7 µM), usual class: inhibitors | 5.9% of 310,000 active
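First compound was added to culture medium, then infected red cells at 0.1% parasitemia and 2% hematocrit (final). After incubation at 37 C under 5% CO2, luciferase detection reagent was dispensed and light output recorded.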
Large screens that a line does not name were inactive. Sampled rows, rich in hits. Any-hit rate of the full collection: about 21%. Unless noted, calls follow the shape of the dose curve; as a rule, active = well fitted curve in the direction sought with a large enough effect; inconclusive = small, poorly fitted or top-dose-only effect, or another doubt; inactive = no such curve, though single readings can be large; an effect the other way counts as inactive or inconclusive.

CC(=O)Nc1ccc(S(=O)(=O)Nc2cccc(-c3nc4ccccc4o3)c2)cc1	HCV inh 13µM (no result: Pf growth 48h)
CCn1nc(C)c(CN2CCCC(CNS(=O)(=O)c3ccc(OC)cc3)C2)c1C (configuration not stated)	Pf growth 96h inconclusive
O=C(c1ccc(F)cc1)c1ccc(-c2ccc(F)cc2)nc1	CHX counter 14
O=C(Nc1ccccc1)Nc1nnc(-c2cccs2)s1	CHX counter 29
CCOc1ccc(S(=O)(=O)N(CC(=O)N2CCc3ccccc32)Cc2ccco2)cc1	HCV inh inconclusive, Shiga inhibitor 83, CHX counter 31, Pf growth 96h inconclusive, Pf growth 48h inconclusive
COc1ccc(-c2cc(-c3cccs3)c(C#N)c(SCC(=O)NCc3ccco3)n2)cc1	HCV inh inconclusive
CCOC(=O)c1sc(N2C(=O)C(O)=C(C(=O)c3ccc(C)o3)C2c2ccc(OC)c(OC)c2)nc1C (configuration not stated)	none
CCCc1cc(NCCCO)n2c(nc3ccccc32)c1C#N	HCV inh inconclusive, Pf growth 96h 3.29µM, Pf growth 48h inconclusive
O=C1OC[C@H](Cc2ccc3c(c2)OCO3)/C1=C\c1ccc2c(c1)OCO2	HCV inh inconclusive (no result: Shiga inhibitor, CHX counter)
CCCCOc1ccc(C2(C)CC(=O)NC2=O)cc1 (configuration not stated)	CHX counter 22 (no result: Pf growth 96h)
CCc1nc(N)c(C#N)c(-c2cccc3ccccc23)c1C	Pf growth 96h inconclusive, Pf growth 48h inconclusive
CCc1ccc2c(c1)C(NC(C)=O)C(=O)N2CCN1CCOCC1 (configuration not stated)	none
O=C(C[n+]1cc(Br)cc(Br)c1)c1ccc(-c2ccccc2)cc1	Pf growth 96h inconclusive (no result: Pf growth 48h)
COc1ccc(C(=O)NCCC2=CCCCC2)cc1OC1CCN(C(C)C)CC1	Shiga inhibitor 42, CHX counter 42, Pf growth 48h inconclusive
O=C1NC[C@H](CCCCN2CCN(CC3CCCCC3)C(=O)C2=O)N(CCc2ccccc2)C1=O	none (no result: HCV inh, Shiga inhibitor, CHX counter, Pf growth 96h, Pf growth 48h)
CC(C)(C)c1ccc(C(CC(=O)O)NC(=O)Cc2ccccc2)cc1 (configuration not stated)	none
CCOC(=O)C1(CCCc2ccccc2)CCN(C(=O)c2cncs2)CC1	Pf growth 48h inconclusive
CC1CC(C)CN(CCCNC(=O)c2ccc3c(c2)NC(=O)CS3)C1 (configuration not stated)	none
O=C(NCc1ccccc1)Nc1cccn(Cc2ccccc2F)c1=O	CHX counter 19.5
CCCN1CCc2c(sc(NC(=O)c3ccc(S(=O)(=O)N(C)c4ccccc4)cc3)c2C(=O)NC)C1	HCV inh inconclusive, Pf growth 96h 2.6µM, Pf growth 48h 3.3µM
O=C(NCc1ccccn1)c1cc(-c2ccccc2)nc2ccccc12	Pf growth 48h inconclusive
O=C(O)c1ccc(N2C(=O)CC(SC(=Nc3ccccc3)Nc3ccccc3)C2=O)cc1 (configuration not stated)	Pf growth 96h inconclusive
CCOC(=O)C1CCCN(C(=O)c2ccc3c(c2)NC(=O)C(N2CCOCC2)S3)C1 (configuration not stated)	HCV inh inconclusive, Pf growth 96h inconclusive, Pf growth 48h 8.3µM
COc1cccc(COC(=O)c2ccc3c(=O)n4c(nc3c2)CCC4)c1OC	Pf growth 96h inconclusive, Pf growth 48h 13µM (no result: Shiga inhibitor, CHX counter)
O=C(CCNc1ccccc1)c1ccc2c(c1)OCO2	Shiga inhibitor 71.5, CHX counter 62.9
COc1cc(OC)c(CN2CCCN(C)CC2)cc1Br	HCV inh 7.1µM, Pf growth 96h inconclusive (no result: Shiga inhibitor)
Cc1cc(N(C)N)nc(NC(=O)NS(=O)(=O)c2ccccc2Cl)n1	CHX counter 16.3
Cc1cc(C)n(Cc2cccc(C(=O)N/N=C/c3cccnc3)c2)n1	CHX counter 10.0
Cc1ccc(-c2cc(C(=O)N3CCC(C)CC3)c3ccccc3n2)cc1	HCV inh inconclusive, CHX counter 17, Pf growth 96h inconclusive
COc1ccc2nc(NC(=O)CCN3C(=S)NC(C)(C)CC3C)sc2c1 (configuration not stated)	none
O=C(Nc1cc(Cl)ccc1O)c1snnc1-c1ccccc1	HCV inh 18µM, Pf growth 96h 12µM, Pf growth 48h inconclusive
